In PubChem BioAssay (NCI):
The panel holds about 79,000 compounds, 15% with a hit somewhere; the sample as a whole holds those more often. A number with no mark means an inactive call. The source made the active and inactive calls. Cut-off read from the data, not from the text of the source: active = growth inhibition above about 70%; inactive = the rest.

Experiments:
[1] = NCI Yeast Anticancer Drug Screen. Data for the rad50 strain (AID 155);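 note: 0% = growth of vehicle-only cultures of the same strain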; conditions: S. cerevisiae rad50 strain growth inhibition, hits give high values
Outline: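 A DNA repair-deficient yeast mutant serves as the test organism; compound-induced growth inhibition is calculated against vehicle-treated cells.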

[2] = NCI Yeast Anticancer Drug Screen. Data for the mec2-1 strain (AID 157); conditions: S. cerevisiae mec2-1 strain, hits give high values
Outline: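 Compounds were applied to mec2-1 yeast cells. Their growth was then compared with that of vehicle-treated cultures to give growth inhibition.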

[3] = NCI Yeast Anticancer Drug Screen. Data for the sgs1 mgt1 strain (AID 161);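 note: 0% = growth of cultures given vehicle only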; conditions: S. cerevisiae sgs1 mgt1 strain, hits give high values
Outline: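 Growth of a repair-deficient yeast mutant was monitored after compound treatment and expressed as inhibition relative to vehicle-treated cultures.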

[4] = NCI Yeast Anticancer Drug Screen. Data for the cln2 rad14 strain (AID 165);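 note: 0% = growth equal to vehicle treated cultures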; conditions: S. cerevisiae cln2 rad14 strain, hits give high values
Outline: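 Strain: cln2 rad14 yeast, altered in cell cycle control and DNA damage repair. Read-out: growth inhibition vs vehicle.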

[5] = NCI Yeast Anticancer Drug Screen. Data for the bub3 strain (AID 167); conditions: S. cerevisiae bub3 mutant strain, hits give high values
Outline: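 Inhibition values come from growth of compound-treated mutant yeast normalised to vehicle-treated controls.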

[6] = NCI Yeast Anticancer Drug Screen. Data for the mlh1 rad18 strain (AID 175); conditions: S. cerevisiae mlh1 rad18 strain growth inhibition, hits give high values
Outline: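 A repair-deficient yeast strain is exposed to test compound, and growth is scored relative to vehicle-treated controls.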

[7] = at 5.0 µM (retest, dose inferred, filed as 0.5)
[8] = at 50.0 µM (retest, dose inferred, filed as 5.0)

N#CC1CC[CH-]CC1.[Cl-].[Cl-].[Cl-].[Cl-].[Cl-].[Sb+5].c1ccncc1
growth inhibition [1, 7]: -1%
growth inhibition [1, 8]: 98% (active)
growth inhibition ([1]; at 50.0 µM): 99.1% (active)
growth inhibition [2, 7]: 3%
growth inhibition [2, 8]: 100% (active)
growth inhibition ([2]; at 50.0 µM): 96.3% (active)
growth inhibition [3, 7]: 5%
growth inhibition [3, 8]: 99% (active)
growth inhibition ([3]; at 50.0 µM): 99.3% (active)
growth inhibition [4, 7]: 11%
growth inhibition [4, 8]: 99% (active)
growth inhibition ([4]; at 50.0 µM): 99.3% (active)
growth inhibition [5, 7]: -1%
growth inhibition [5, 8]: 99% (active)
growth inhibition ([5]; at 50.0 µM): 90.5% (active)
growth inhibition [6, 7]: 3%
growth inhibition [6, 8]: 99% (active)
growth inhibition ([6]; at 50.0 µM): 98.5% (active)

O=[N+]([O-])/C=C/c1cccc(F)c1
growth inhibition [1, 7]: 40%
growth inhibition [1, 8]: 99% (active)
growth inhibition ([1]; at 50.0 µM): 99.5% (active)
growth inhibition [2, 7]: 30%
growth inhibition [2, 8]: 99% (active)
growth inhibition ([2]; at 50.0 µM): 99.7% (active)
growth inhibition [3, 7]: 29%
growth inhibition [3, 8]: 99% (active)
growth inhibition ([3]; at 50.0 µM): 99.6% (active)
growth inhibition [4, 7]: 10%
growth inhibition [4, 8]: 99% (active)
growth inhibition ([4]; at 50.0 µM): 99.3% (active)
growth inhibition [5, 7]: 18%
growth inhibition [5, 8]: 98% (active)
growth inhibition ([5]; at 50.0 µM): 99.5% (active)
growth inhibition [6, 7]: 59%
growth inhibition [6, 8]: 99% (active)
growth inhibition ([6]; at 50.0 µM): 99.4% (active)

CC/C(=C/c1ccc(OC)cc1OC)[N+](=O)[O-]
growth inhibition [1, 7]: 66%
growth inhibition [1, 8]: 99% (active)
growth inhibition ([1]; at 50.0 µM): 99.4% (active)
growth inhibition [2, 7]: 48%
growth inhibition [2, 8]: 100% (active)
growth inhibition ([2]; at 50.0 µM): 99.7% (active)
growth inhibition [3, 7]: 51%
growth inhibition [3, 8]: 98% (active)
growth inhibition ([3]; at 50.0 µM): 99% (active)
growth inhibition [4, 7]: 22%
growth inhibition [4, 8]: 99% (active)
growth inhibition ([4]; at 50.0 µM): 99.3% (active)
growth inhibition [5, 7]: 44%
growth inhibition [5, 8]: 99% (active)
growth inhibition ([5]; at 50.0 µM): 99.5% (active)
growth inhibition [6, 7]: 39%
growth inhibition [6, 8]: 99% (active)
growth inhibition ([6]; at 50.0 µM): 99.2% (active)

N#CSCC(=O)O (tested in a mixture with another compound)
growth inhibition [1, 7]: 2%
growth inhibition [1, 8]: -6%
growth inhibition ([1]; at 50.0 µM): 0.5%
growth inhibition [2, 7]: 2%
growth inhibition [2, 8]: 4%
growth inhibition ([2]; at 50.0 µM): 7.4%
growth inhibition [3, 7]: 3%
growth inhibition [3, 8]: 5%
growth inhibition ([3]; at 50.0 µM): 5.85%
growth inhibition [4, 7]: -4%
growth inhibition [4, 8]: 3%
growth inhibition ([4]; at 50.0 µM): 25.1%
growth inhibition [5, 7]: -3%
growth inhibition [5, 8]: -3%
growth inhibition ([5]; at 50.0 µM): 6.3%
growth inhibition [6, 7]: 0%
growth inhibition [6, 8]: -6%
growth inhibition ([6]; at 50.0 µM): -7.75%

O=C1C=C(N2CC2)C(=O)C(N2CC2)=C1N1CC1
growth inhibition [1, 7]: 97% (active)
growth inhibition [1, 8]: 98% (active)
growth inhibition ([1]; at 50.0 µM): 99.2% (active)
growth inhibition [2, 7]: 98% (active)
growth inhibition [2, 8]: 99% (active)
growth inhibition ([2]; at 50.0 µM): 99.2% (active)
growth inhibition [3, 7]: 97% (active)
growth inhibition [3, 8]: 98% (active)
growth inhibition ([3]; at 50.0 µM): 98.8% (active)
growth inhibition [4, 7]: 99% (active)
growth inhibition [4, 8]: 98% (active)
growth inhibition ([4]; at 50.0 µM): 99% (active)
growth inhibition [5, 7]: 97% (active)
growth inhibition [5, 8]: 97% (active)
growth inhibition ([5]; at 50.0 µM): 99.2% (active)
growth inhibition [6, 7]: 98% (active)
growth inhibition [6, 8]: 98% (active)
growth inhibition ([6]; at 50.0 µM): 99% (active)

O=C(Nc1ccccc1)c1cc([N+](=O)[O-])ccc1O.[Ni]
growth inhibition [1, 7]: 51%
growth inhibition [1, 8]: 45%
growth inhibition ([1]; at 50.0 µM): 69.3%
growth inhibition [2, 7]: 34%
growth inhibition [2, 8]: 37%
growth inhibition ([2]; at 50.0 µM): 57.6%
growth inhibition [3, 7]: 34%
growth inhibition [3, 8]: 100% (active)
growth inhibition ([3]; at 50.0 µM): 77.5% (active)
growth inhibition [4, 7]: 46%
growth inhibition [4, 8]: 100% (active)
growth inhibition ([4]; at 50.0 µM): 33.5%
growth inhibition [5, 7]: 54%
growth inhibition [5, 8]: 99% (active)
growth inhibition ([5]; at 50.0 µM): 59.8%
growth inhibition [6, 7]: 38%
growth inhibition [6, 8]: 36%
growth inhibition ([6]; at 50.0 µM): 52.3%

C[C@]12CCC(O)CC1=CC[C@@H]1[C@@H]2CC[C@]2(C)C(=O)[C@H](n3ccnc3)C[C@@H]12 (some centres not stated)
growth inhibition [1, 7]: 21%
growth inhibition [1, 8]: 54%
growth inhibition ([1]; at 50.0 µM): 41.9%
growth inhibition [2, 7]: 12%
growth inhibition [2, 8]: 46%
growth inhibition ([2]; at 50.0 µM): 58%
growth inhibition [3, 7]: 18%
growth inhibition [3, 8]: 62%
growth inhibition ([3]; at 50.0 µM): 52.2%
growth inhibition [4, 7]: 29%
growth inhibition [4, 8]: 51%
growth inhibition ([4]; at 50.0 µM): 38.2%
growth inhibition [5, 7]: 20%
growth inhibition [5, 8]: 56%
growth inhibition ([5]; at 50.0 µM): 38.9%
growth inhibition [6, 7]: 19%
growth inhibition [6, 8]: 51%
growth inhibition ([6]; at 50.0 µM): 75.6% (active)

CC(=O)Nc1ccccc1[As](OC(C)=O)c1ccccc1 (configuration not stated)
growth inhibition [1, 7]: 18%
growth inhibition [1, 8]: 97% (active)
growth inhibition ([1]; at 50.0 µM): 99.3% (active)
growth inhibition [2, 7]: 11%
growth inhibition [2, 8]: 99% (active)
growth inhibition ([2]; at 50.0 µM): 99.4% (active)
growth inhibition [3, 7]: 28%
growth inhibition [3, 8]: 98% (active)
growth inhibition ([3]; at 50.0 µM): 99.5% (active)
growth inhibition [4, 7]: 99% (active)
growth inhibition [4, 8]: 84% (active)
growth inhibition ([4]; at 50.0 µM): 98.7% (active)
growth inhibition [5, 7]: -3%
growth inhibition [5, 8]: 99% (active)
growth inhibition ([5]; at 50.0 µM): 99.5% (active)
growth inhibition [6, 7]: 29%
growth inhibition [6, 8]: 98% (active)
growth inhibition ([6]; at 50.0 µM): 99% (active)

O=[N+]([O-])/C=C\c1ccc2c(c1)OCO2
growth inhibition [1, 7]: 99% (active)
growth inhibition [1, 8]: 100% (active)
growth inhibition ([1]; at 50.0 µM): 99.3% (active)
growth inhibition [2, 7]: 100% (active)
growth inhibition [2, 8]: 100% (active)
growth inhibition ([2]; at 50.0 µM): 99.5% (active)
growth inhibition [3, 7]: 99% (active)
growth inhibition [3, 8]: 99% (active)
growth inhibition ([3]; at 50.0 µM): 99.5% (active)
growth inhibition [4, 7]: 100% (active)
growth inhibition [4, 8]: 99% (active)
growth inhibition ([4]; at 50.0 µM): 98.8% (active)
growth inhibition [5, 7]: 100% (active)
growth inhibition [5, 8]: 94% (active)
growth inhibition ([5]; at 50.0 µM): 99% (active)
growth inhibition [6, 7]: 100% (active)
growth inhibition [6, 8]: 100% (active)
growth inhibition ([6]; at 50.0 µM): 99.5% (active)
